A short description of experiment [1]: Caspase-3/7 induction in HepG2 cells by small molecules, qHTS assay (AID 1346978). Note: nearly all actives have a fitted effect of over 15% in size. A digest of the protocol: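 Wild-type HepG2 cells, 2,000/well, settled 5 hr at 37 C and 5% CO2, then compound-treated for 17 hr; caspase-3/7 activity read by luminescent Caspase-Glo 3/7 after 30 min at room temperature.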
(In general: In qHTS, concentration-response curves come from the screen itself.)

Experiment [2] can be described thus: Caspase-3/7 induction in CHO-K1 cells by small molecules, qHTS cell viability counter screen (AID 1346979). Note: nearly all actives have a fitted effect of over 35% in size. A digest of the protocol: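 In the same wells as the caspase read, viability of compound-treated wild-type CHO-K1 cells was assessed using CellTiter-Fluor, added after 16hr at 37C and measured by fluorescence following 1hr further incubation.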
Experiment [3] is described as follows: Caspase-3/7 induction in CHO-K1 cells by small molecules, qHTS assay (AID 1346980). Note: nearly all actives have a fitted effect of over 15% in size. The gist of the method:
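Wild-type CHO-K1 cells exposed to compounds for 17hr at 37 C, 5% CO2. Caspase-3/7 activity then measured by Caspase-Glo 3/7 luminescence after 30min at room temperature.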

A short description of experiment [4]: Caspase-3/7 induction in HepG2 cells by small molecules, qHTS cell viability counter screen (AID 1346981). Note: series mostly up to about 92 µM; nearly all actives have a fitted effect of over 30% in size. The gist of the method:
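Treatment of HepG2 cells with DMSO-delivered compounds ran 16 hr at 37 C following a 5-hr pre-incubation of 2,000 cells/well. CellTiter-Fluor fluorescence, read after 1 hr, served as the viability measure in a qHTS format.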

The target in experiment [5] is Nuclear receptor subfamily 1 group I member 2 (Homo sapiens) (UniProt O75469). Kind of experiment: Human pregnane X receptor (PXR) small molecule agonists, qHTS assay (AID 1346982). Note: nearly all actives have a fitted effect of over 35% in size. Note: potency is the fitted concentration of half-maximal effect. The gist of the method:
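Stable HepG2 line reporting PXR-mediated CYP3A4 expression via luciferase. Treatment: 24 hr with compounds in DMSO at 37 C. Detection: ONE-Glo luminescence.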

The target in experiment [6] is Acetylcholinesterase (Homo sapiens) (UniProt P22303). Kind of experiment: Acetylcholinesterase (AChE) small molecule antagonists: enzyme-based qHTS assay (AID 1347397; calls by dose curve; note: nearly all actives have a fitted effect of over 55% in size). The settings on record: Potency: AChE enzyme activity inhibition. The gist of the method:
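Colorimetric DTNB read-out of thiocholine released from acetylthiocholine by recombinant human AChE (50 mU/mL as dispensed). Compounds were preincubated 30 min at RT before substrate/DTNB addition, with a 10 min RT reaction.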

Experiment [7] shares this target. Briefly: Acetylcholinesterase (AChE) small molecule antagonists: colormetric cell-based qHTS assay (AID 1347395; calls by dose curve; note: nearly all actives have a fitted effect of over 30% in size). The gist of the method: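 Endogenous AChE of human neuroblastoma SH-SY5Y cells was measured with an Ellman-type DTNB/acetylthiocholine mix. Compound pretreatment lasted 30 min at 37 C; substrate reaction ran 90 min at 37 C.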
Experiment [8] has as its target Nuclear receptor subfamily 1 group I member 2 (Rattus norvegicus) (UniProt Q9R1A7). Kind of experiment: Rat pregnane X receptor (rPXR) activation by small molecules, qHTS assay (AID 1346983). Note: nearly all actives have a fitted effect of over 20% in size. As to conditions: rPXR luciferase reporter cells, One-Glo luminescence, 24 h; max activation: stronger effect = higher value. The gist of the method: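 Cell-based rPXR activation assay: rPXR cells, 2,000 per well, rested 5hr at 37 C, then exposed to compounds in DMSO for 24 hr at 37 C. Luciferase activity read by One-Glo luminescence after 30 min at room temperature.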

Experiment [9] concerns the target Nuclear receptor subfamily 1 group I member 2 (Homo sapiens) (UniProt O75469). Briefly: CYP3A4 induction through human pregnane X receptor (PXR) by small molecules, qHTS assay (AID 1346984). Note: nearly all actives have a fitted effect of over 40% in size. A digest of the protocol:
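After 24 h at 37C with compound, DPX-2 cells (HepG2, co-transfected PXR response element and CYP3A4 promoter-luciferase) got 3uM final P450-Glo Luciferin-IPA for 3 h; One-Glo luminescence followed.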

Experiment [10] has the same target. Kind of experiment: Human pregnane X receptor (PXR) activation by small molecules, qHTS assay (AID 1346985). Note: nearly all actives have a fitted effect of over 40% in size. The gist of the method:
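DPX-2 cells (HepG2 co-transfected with a PXR response element and a CYP3A4-promoter luciferase construct) were seeded at 2,000 per well, rested 5 hr at 37C, then exposed to DMSO-dissolved compounds for 24 hr. Activation was read as luciferase luminescence.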

Unmarked numbers belong to inactive results. Records with an inconclusive call do not appear. Active and inactive are the calls of the source. Unless noted, calls come from the whole dose curve; as a rule, active = well fitted curve in the direction sought with a large enough effect in the repeat runs; inconclusive = weak or mixed curves; inactive = no such curve, though single readings can be large; an effect the other way counts as inactive or inconclusive.
% is set by controls: 0 for no effect and ±100 for the full control effect.

Nuclear receptor subfamily 1 group I member 2 (Rattus norvegicus), sequence (Q9R1A7 whole entry, looked up): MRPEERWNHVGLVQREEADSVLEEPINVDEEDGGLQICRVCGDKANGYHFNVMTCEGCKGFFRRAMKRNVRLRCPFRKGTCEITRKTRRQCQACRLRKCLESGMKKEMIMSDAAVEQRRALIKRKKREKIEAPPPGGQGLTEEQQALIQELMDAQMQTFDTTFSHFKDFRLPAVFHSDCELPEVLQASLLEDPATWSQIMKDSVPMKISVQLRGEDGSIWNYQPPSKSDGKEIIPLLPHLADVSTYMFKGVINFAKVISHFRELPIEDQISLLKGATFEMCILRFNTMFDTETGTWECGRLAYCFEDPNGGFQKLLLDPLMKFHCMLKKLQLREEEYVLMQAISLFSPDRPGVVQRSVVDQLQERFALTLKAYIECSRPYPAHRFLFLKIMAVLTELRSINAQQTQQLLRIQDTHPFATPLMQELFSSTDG
Acetylcholinesterase (Homo sapiens), sequence (P22303 whole entry, looked up): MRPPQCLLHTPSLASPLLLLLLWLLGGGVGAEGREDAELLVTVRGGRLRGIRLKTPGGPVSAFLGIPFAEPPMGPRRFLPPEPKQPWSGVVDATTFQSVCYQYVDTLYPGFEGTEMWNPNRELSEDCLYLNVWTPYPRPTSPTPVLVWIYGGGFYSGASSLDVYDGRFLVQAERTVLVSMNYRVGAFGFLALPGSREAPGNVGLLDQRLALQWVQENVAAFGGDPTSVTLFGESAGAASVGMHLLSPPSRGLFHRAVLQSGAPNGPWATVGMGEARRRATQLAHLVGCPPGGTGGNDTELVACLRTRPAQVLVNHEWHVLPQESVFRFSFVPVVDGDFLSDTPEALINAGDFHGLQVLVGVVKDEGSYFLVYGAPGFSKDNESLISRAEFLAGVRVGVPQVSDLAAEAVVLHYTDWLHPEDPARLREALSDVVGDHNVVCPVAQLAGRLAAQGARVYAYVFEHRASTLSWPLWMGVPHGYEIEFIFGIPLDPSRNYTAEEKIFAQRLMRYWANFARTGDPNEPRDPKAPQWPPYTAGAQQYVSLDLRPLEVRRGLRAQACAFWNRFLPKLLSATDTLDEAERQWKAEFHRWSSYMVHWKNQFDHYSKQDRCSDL
Nuclear receptor subfamily 1 group I member 2 (Homo sapiens), sequence (O75469 whole entry, looked up): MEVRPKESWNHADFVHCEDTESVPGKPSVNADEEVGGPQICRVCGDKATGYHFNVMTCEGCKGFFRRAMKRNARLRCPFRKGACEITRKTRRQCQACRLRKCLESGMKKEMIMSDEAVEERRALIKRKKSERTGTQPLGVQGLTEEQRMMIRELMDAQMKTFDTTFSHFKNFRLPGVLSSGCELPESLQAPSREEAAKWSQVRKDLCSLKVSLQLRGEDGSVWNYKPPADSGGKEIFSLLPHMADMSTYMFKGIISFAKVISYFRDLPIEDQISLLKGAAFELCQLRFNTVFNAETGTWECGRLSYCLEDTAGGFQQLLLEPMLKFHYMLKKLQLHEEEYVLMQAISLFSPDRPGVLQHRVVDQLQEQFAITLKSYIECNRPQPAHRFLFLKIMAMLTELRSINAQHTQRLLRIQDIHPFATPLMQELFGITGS

Consider `COC(=O)c1ccccc1S(=O)(=O)NC(=O)Nc1nc(C)cc(C)n1`, for which the Potency entry in experiment [1], in experiment [2], in [3], in experiment [4], in experiment [5] and in experiment [6] was “inactive” each time.

In the case of `O=[N+]([O-])c1cccc(O)c1`, the Potency result in [1], in experiment [2], in experiment [3], in experiment [4], in [7] and in [6] was “inactive” each time.

Take `CCOC(=O)CP(=O)(OCC)OCC`: the Potency result in experiment [1], in [2], in experiment [3], in [4], in experiment [5] and in experiment [7] was “inactive” in each case. For the same compound, in [6], the Potency entry was “inactive”.

For `CC1=C(C(=O)O)N2C(=O)[C@@H](N)[C@H]2SC1`, the caspase activation in experiment [1] is -0.113% [at 19 µM]. Besides, the activity change, negative = cytotoxicity is 7.27% [at 19 µM] in experiment [2] and 0.509% [at 19 µM] in [4]. For the same compound, in experiment [3], the caspase-3/7 activation was 0.154% [at 19 µM]. For the same compound, in experiment [5], the activation was -3.97% [at 19 µM]. Also, the activity, negative = inhibition in experiment [7] is 0.304% [at 23.6 µM]. For the same compound, the activity change, negative = inhibition in experiment [6] is 0.693% [at 23.6 µM].

For `CCS(=O)(=O)CCSP(=O)(OC)OC`, the Potency entry in experiment [1], in [2], in experiment [3], in experiment [4], in [5] and in experiment [6] was “inactive” each time.

In the case of `CCCCc1ccc(O)cc1`, the Potency entry in experiment [1], in experiment [2], in experiment [3], in experiment [4], in [5] and in experiment [7] was “inactive” in each case. Further, the Potency entry in experiment [6] was “inactive”.

For the compound `CCOP(=O)(N=C1SCCS1)OCC`, the Potency entry in [1], in experiment [2], in experiment [3], in [4], in experiment [5] and in experiment [6] was “inactive” in each case.

`CN1CCN(C(=O)O[C@H]2c3nccnc3C(=O)N2c2ccc(Cl)cn2)CC1`: the Potency entry in [1], in experiment [2], in experiment [3], in experiment [4], in [7] and in experiment [6] was “inactive” in each case. Further, the max activation in experiment [8] is 2%.

Consider `C[C@]12CC[C@H]3[C@@H](CC=C4C[C@@H](O)CC[C@@]43C)[C@@H]1CC[C@@H]2O`, for which the Potency result in experiment [1], in [2], in [3] and in experiment [4] was “inactive” throughout. Also, the max activation in experiment [8] was -0.895%.

As to `CC(CCc1ccccc1)NC(C)C(O)c1ccc(O)cc1` (stereo not given), the Potency entry in experiment [1], in [2], in [3], in [4], in [5] and in experiment [7] was “inactive” in each case. Moreover, in [6], the Potency result was “inactive”.

With `CCOC(=O)N(C)C(=O)CSP(=S)(OCC)OCC`, the Potency result in [1], in [2], in [3], in experiment [4] and in experiment [6] was “inactive” throughout. For the same compound, the Potency in experiment [5] was 30.6 µM (active).

For the compound `CC(C=O)Cc1ccc2c(c1)OCO2` (stereo not given), the Potency result in [1], in [2], in experiment [3], in experiment [4], in experiment [7] and in experiment [6] was “inactive” throughout.

Take `COc1cc(OC)nc(NC(=O)NS(=O)(=O)c2ncccc2C(=O)N(C)C)n1`: the Potency entry in experiment [1], in [2], in [3], in [4], in [5] and in [7] was “inactive” throughout. Also, in experiment [6], the Potency entry was “inactive”.

For the compound `CCC#N`, the Potency result in [1], in [2], in experiment [3], in experiment [4], in experiment [5] and in experiment [7] was “inactive” each time. Besides, the Potency entry in experiment [6] is “inactive”.

Take `CC1(C)CON(Cc2ccccc2Cl)C1=O`: the Potency entry in [1], in experiment [2], in experiment [3], in experiment [4], in [7] and in [6] was “inactive” in each case. For the same compound, the Potency in [5] is 68.6 µM (active).

As for `Cc1coc2c1CCC(C)C2` (stereo not given), the Potency result in [1], in [2], in experiment [3], in experiment [4], in experiment [7] and in experiment [6] was “inactive” each time. The Potency in experiment [5] was 17.8 µM (active).

In the case of `ClC(Br)Br`, the Potency result in experiment [1], in experiment [2], in experiment [3], in experiment [4], in experiment [5] and in [7] was “inactive” each time. For the same compound, the Potency entry in experiment [6] was “inactive”.

On to `Cc1cnc[nH]1`, for which the Potency result in experiment [1], in experiment [2], in experiment [3], in [4], in experiment [5] and in experiment [7] was “inactive” in each case. For the same compound, the Potency entry in experiment [6] is “inactive”.

On to `CCOP(=S)(OCC)SCSc1ccc(Cl)cc1`, for which the Potency result in experiment [1], in experiment [2], in experiment [3], in experiment [4] and in experiment [6] was “inactive” throughout. Also, in experiment [5], the Potency is 10.9 µM (active).

Regarding `O=C(N[C@H]1CN2CCC1CC2)c1cc2ccoc2cn1`, the Potency entry in experiment [1], in experiment [2], in [3], in [4], in experiment [5] and in experiment [6] was “inactive” in each case.

Regarding `ClC(Cl)(Cl)C(Cl)(Cl)Cl`, the Potency result in [1], in experiment [2], in experiment [3], in experiment [4], in [5] and in experiment [7] was “inactive” throughout. In experiment [6], the Potency entry was “inactive”.

`COc1cc(OC)nc(Sc2cccc(Cl)c2C(=O)O)n1`: the Potency entry in [1], in experiment [2], in [3], in experiment [4], in [5] and in [7] was “inactive” throughout. Besides, the Potency result in experiment [6] is “inactive”.

On to `Cc1cc(C)nc(Nc2ccccc2)n1`, for which the Potency result in [1], in experiment [2], in [3], in experiment [4], in experiment [7] and in experiment [6] was “inactive” each time.

For the compound `O=NN1CCN(N=O)CC1`, the Potency entry in [1], in experiment [2], in experiment [3], in [4], in [5] and in [7] was “inactive” in each case. For the same compound, in experiment [6], the Potency result was “inactive”.

Turning to `O=C1c2ccccc2C(=O)c2ccccc21`, the caspase activation in experiment [1] is -0.684% [at 19 µM]. The activity change, negative = cytotoxicity was 11.3% [at 19 µM] in [2] and 8.77% [at 19 µM] in experiment [4]. Also, the caspase-3/7 activation in [3] was 2.01% [at 19 µM]. In addition, in experiment [8], the max activation is 7.01%. In addition, the Potency result in [9] and in experiment [10] was “inactive” in each case. Besides, in experiment [7], the activity, negative = inhibition was -0.352% [at 23.6 µM]. For the same compound, the activity change, negative = inhibition in [6] is -0.378% [at 23.6 µM].

With `COC(C)(C)C`, the Potency result in experiment [1], in experiment [2], in experiment [3], in [4], in [5] and in experiment [7] was “inactive” in each case. Besides, the Potency entry in experiment [6] was “inactive”.

As for `O=C(NCO)NCO`, the Potency result in experiment [1], in experiment [2], in experiment [3], in [4], in experiment [5] and in [7] was “inactive” in each case. Moreover, the Potency result in experiment [6] was “inactive”.

The values above are taken from PubChem BioAssay (Tox21).
